In PubChem BioAssay (NCATS):
Results filed as inconclusive are left out. A number with no mark means an inactive call. Calls of active or inactive are those of the source. Calls follow the shape of the dose curve; as a rule, active = well fitted inhibition curve with a large enough effect; inconclusive = small, poorly fitted or top-dose-only effect, or effect the other way; inactive = no such curve, though single readings can be large or run the other way.
% is scaled to controls: 0 for no effect and ±100 for the full control effect; potency is read from the fitted curve at half-maximal effect.

Test: Quantitative high throughput screen for delayed death inhibitors of the malarial parasite plastid, 96 hour incubation (AID 488745); also: nearly all actives have a fitted effect of over 70% in size
Settings: Plasmodium falciparum growth; series mostly up to 28.7 µM; activity change, negative = inhibition: at the top concentration
Text: NIH Molecular Libraries Probe Production Network [MLPCN]
NIH Chemical Genomics Center [NCGC]
Assay Provider: David Fidock and Eric Ekland, Columbia University
The goal of this screen is to discover new antimalarial compounds that act by inhibiting the development of the apicoplast in the malarial parasite Plasmodium falciparum. The biochemical processes that make this organelle essential for erythrocytic stage parasites are not well understood. However, antibiotics such as azithromycin and tetracycline, which target the apicoplast translational machinery, have a potent antimalarial effect.
We have developed a cell-based assay that measures parasite growth based on the expression of an integrated copy of a firefly luciferase reporter. To detect small molecules that cause this 'delayed death' phenotype, erythrocytes infected with the luciferase-expressing parasites were incubated with compounds for either one or two generations, corresponding to 48 and 96 hours, respectively. Compounds that inhibit parasite growth in the second generation, but not the first, should be enriched in antimalarials that target the apicoplast. Growth inhibition is detected by a decrease in luciferase activity
Four microliters of culture medium (RPMI 1640 with 0.5% w/v Albumax (GIBCO), 24 mM sodium bicarbonate and 10 ug/mL gentamycin) were dispensed by a Multi-drop Combi into white solid 1536-well plates (Grenier) and 23 nL compound was added by a pin tool. Four microliters of infected erythrocytes (2% hematocrit, 0.1% parasitemia final concentration) in culture medium were dispensed and the plates incubated for 96 hours at 37 C in 5% CO2. Two microliters of luciferase detection reagent was added and luminescence was detected by a ViewLux (PerkinElmer) reader
With `CC(=O)OCC1=C(C(=O)[O-])N2C(=O)[C@@H](NC(=O)CCC[C@@H](N)C(=O)[O-])[C@H]2SC1.[Zn+2]` the “activity change, negative = inhibition” value was 11.7%.
With `COc1ccc2[nH]cc(CCN(C)C)c2c1` the “activity change, negative = inhibition” value was 25.4%.
For `CNCC[C@H](Oc1ccc(C(F)(F)F)cc1)c1ccccc1`, the Potency was 1.17 µM (active).
For `COc1cc(CCN)ccc1O`, the “activity change, negative = inhibition” value was -2.54%.
For `O=[N+]([O-])c1ccc(O[C@@H]2O[C@H](CO)[C@@H](O)[C@H](O)[C@H]2F)c([N+](=O)[O-])c1`, the “activity change, negative = inhibition” value was -34.1%.
In the case of `N#CC(C#N)=Cc1ccc([N+](=O)[O-])c(O)c1`, the “activity change, negative = inhibition” value is reported as 0.566%.
With `N#C/C(=C\c1ccc(O)c(O)c1)C(=O)NCCCNC(=O)/C(C#N)=C/c1ccc(O)c(O)c1` the Potency was 8.28 µM (active).
In the case of `C=CCN1CCC2(C)c3cc(O)ccc3CC1C2C` (stereo not given), the “activity change, negative = inhibition” value is reported as -26.3%.
For `N[C@H](CCCCCP(=O)(O)O)C(=O)O`, the “activity change, negative = inhibition” value was 0.18%.
With `N[C@@H](Cn1cc(I)c(=O)[nH]c1=O)C(=O)O` the “activity change, negative = inhibition” value was 2.76%.
With `CN1CCN(c2ccc3ccccc3n2)CC1` the “activity change, negative = inhibition” value was 25.9%.
In the case of `CN1CCc2cccc3c2C1Cc1ccc(O)c(O)c1-3` (stereo not given), the Potency is reported as 2.94 µM (active).
In the case of `COc1ccc(CCN)cc1O`, the “activity change, negative = inhibition” value is reported as -0.505%.
For `COc1ccc(-n2nc(C(F)(F)F)cc2-c2ccc(Cl)cc2)cc1`, the “activity change, negative = inhibition” value was -29.4%.
With `CC(C)NCC(O)COc1cccc2ccccc12` (stereo not given) the “activity change, negative = inhibition” value was 4.56%.
